This note sets out measurements from PubChem BioAssay (Tox21).

Test [1] in a line: qHTS assay to identify small molecule antagonists of the androgen receptor (AR) signaling pathway using the MDA cell line in the presence of 0.5 nM R1881 - cell viability counter screen (AID 1259242). Also: nearly all actives have a fitted effect of over 45% in size. Also: potency is read from the fitted curve at half-maximal effect. An outline of the steps: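 R1881 at 0.5 nM final stimulated MDA-kb2 cells during 16 hr compound treatment at 37C. Cytotoxicity read: CellTiter-Fluor fluorescence after 30 min.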
A general note: In qHTS, concentration-response curves come from the screen itself.

Test [2] addresses Androgen receptor (Homo sapiens) (UniProt P10275). As to the kind of experiment: qHTS assay to identify small molecule antagonists of the androgen receptor (AR) signaling pathway using the MDA cell line in the presence of 0.5 nM R1881 (AID 1259243). Also: nearly all actives have a fitted effect of over 50% in size. An outline of the steps:
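We exposed MDA-kb2 cells to compounds under 0.5 nM R1881 stimulation for 16 hr at 37C and quantified MMTV-driven luciferase by luminescence.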

Test [3] in a line: qHTS assay to identify small molecule HDAC inhibitors (AID 1259364).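 Also: wild-type HCT-116 cells with endogenous class I/II HDAC activity; top concentration of the series differs between compounds; nearly all actives have a fitted effect of over 45% in size.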 An outline of the steps:
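Relative class I and II HDAC activity is taken from the luminogenic signal in HCT-116 cells, with compound exposure 2 hr and reagent development 30 min at room temperature.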

Test [4] is described as follows: qHTS assay to identify small molecule HDAC inhibitors - cell viability counter screen (AID 1259365). Also: series mostly up to about 92 µM; nearly all actives have a fitted effect of over 50% in size. An outline of the steps: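 Measured quantity is CellTiter-Glo luminescence from wild-type HCT-116 cells after compound incubation of 2hr at 37C, 5% CO2; reagent developed 30min at room temperature.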
Test [5] is described as follows: qHTS assay to identify small molecule agonists of the sonic hedgehog signaling (Shh) pathway - cell viability counter screen (AID 1259366). Also: nearly all actives have a fitted effect of over 50% in size. The gist of the method:
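In quantitative high-throughput format, 3T3 Gli1-Luc cells were exposed to compounds for 24hr and multiplexed for viability using CellTiter-Fluor, incubated 1hr at 37C before the fluorescence read.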

Test [6] can be described thus: qHTS assay to identify small molecule antagonists of the sonic hedgehog signaling (Shh) pathway - cell viability counter screen (AID 1259367). Also: nearly all actives have a fitted effect of over 55% in size. The gist of the method:
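NIH/3T3-derived Gli1-Luc reporter cells, 2,000/well, plated 4 hr before compound addition, then stimulated with conditioned medium for 24 hr at 37C. Viability measured in the same wells by CellTiter-Fluor fluorescence, reagent added at 23 hr for 1 hr.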

Test [7] can be described thus: qHTS assay to identify small molecule agonists of the sonic hedgehog signaling (Shh) pathway (AID 1259368; calls by dose curve;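 also: NIH/3T3-derived 3T3Gli1-Luc cells carrying a stable Gli1-driven firefly luciferase reporter; series mostly up to about 92 µM; nearly all actives have a fitted effect of over 15% in size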). The gist of the method:
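Mouse fibroblast (NIH/3T3) reporter cells with stably integrated Gli1-Luc were treated 24 hr with compound; firefly luciferase luminescence served as the read-out.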

A short description of test [8]: qHTS assay to identify small molecule antagonists of the estrogen receptor alpha (ER-alpha) signaling pathway using the BG1 cell line in the presence of 0.1 nM 17-beta-estradiol - cell viability counter screen (AID 1259241). Also: nearly all actives have a fitted effect of over 40% in size. An outline of the steps: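 In this screen, hormone-deprived VM7Luc4E2 cells were seeded at 4,000 per well, dosed with compound and 0.1 nM estradiol final, and incubated 22 hr at 37C and 5% CO2; fluorogenic live-cell protease signal reported viability.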

Test [9] deals with Estrogen receptor (Homo sapiens) (UniProt P03372). As to the kind of experiment: qHTS assay to identify small molecule antagonists of the estrogen receptor alpha (ER-alpha) signaling pathway using the BG1 cell line in the presence of 0.1 nM 17-beta-estradiol (AID 1259244). Also: nearly all actives have a fitted effect of over 50% in size. Also: potency is read from the fitted curve at half-maximal effect. An outline of the steps:
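VM7Luc4E2; 4xERE-luciferase; 0.1 nM E2 final; 22 h co-incubation, 37C; ONE-Glo luminescence after 30 min at room temperature.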

Test [10] in a line: qHTS assay to identify small molecule phospholipidosis (PLD) inducers (AID 1259344; active = well fitted curve in the direction sought with a large enough effect; an effect the other way counts as inactive or inconclusive). An outline of the steps:
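HepG2 cells, 900/well, treated with compound plus LipidTOX Red for 24 h at 37 C; amiodarone positive and DMSO negative controls. Fixed with paraformaldehyde/Hoechst, then high-content imaging scored LipidTOX pit count and integrated intensity per well and per cell.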

Values joined by “and” are separate entries in the source; they are usually repeats but may differ in a detail not shown here. Equal values may be shown once. Results filed as inconclusive are left out. Active and inactive are the calls of the source. Unless noted, calls follow the shape of the dose curve; as a rule, active = well fitted curve in the direction sought with a large enough effect in the repeat runs; inconclusive = weak or mixed curves; inactive = no such curve, though single readings can be large; an effect the other way counts as inactive or inconclusive.

Estrogen receptor (Homo sapiens), sequence (P03372 whole entry, looked up): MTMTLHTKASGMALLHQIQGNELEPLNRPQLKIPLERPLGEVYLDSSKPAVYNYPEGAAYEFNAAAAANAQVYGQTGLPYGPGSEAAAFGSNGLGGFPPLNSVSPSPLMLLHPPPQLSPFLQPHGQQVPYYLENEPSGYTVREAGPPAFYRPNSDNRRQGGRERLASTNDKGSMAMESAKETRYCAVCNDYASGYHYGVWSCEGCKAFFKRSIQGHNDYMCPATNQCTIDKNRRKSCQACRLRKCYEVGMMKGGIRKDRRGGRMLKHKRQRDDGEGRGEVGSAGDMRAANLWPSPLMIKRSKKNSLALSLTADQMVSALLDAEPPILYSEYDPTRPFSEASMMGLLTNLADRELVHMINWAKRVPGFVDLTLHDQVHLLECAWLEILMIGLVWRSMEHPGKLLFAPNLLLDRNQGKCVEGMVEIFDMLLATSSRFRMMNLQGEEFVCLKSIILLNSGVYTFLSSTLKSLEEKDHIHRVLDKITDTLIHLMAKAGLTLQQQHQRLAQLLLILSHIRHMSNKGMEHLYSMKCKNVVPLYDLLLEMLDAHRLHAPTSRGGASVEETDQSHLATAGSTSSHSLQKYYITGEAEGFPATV
Androgen receptor (Homo sapiens), sequence (P10275 whole entry, looked up): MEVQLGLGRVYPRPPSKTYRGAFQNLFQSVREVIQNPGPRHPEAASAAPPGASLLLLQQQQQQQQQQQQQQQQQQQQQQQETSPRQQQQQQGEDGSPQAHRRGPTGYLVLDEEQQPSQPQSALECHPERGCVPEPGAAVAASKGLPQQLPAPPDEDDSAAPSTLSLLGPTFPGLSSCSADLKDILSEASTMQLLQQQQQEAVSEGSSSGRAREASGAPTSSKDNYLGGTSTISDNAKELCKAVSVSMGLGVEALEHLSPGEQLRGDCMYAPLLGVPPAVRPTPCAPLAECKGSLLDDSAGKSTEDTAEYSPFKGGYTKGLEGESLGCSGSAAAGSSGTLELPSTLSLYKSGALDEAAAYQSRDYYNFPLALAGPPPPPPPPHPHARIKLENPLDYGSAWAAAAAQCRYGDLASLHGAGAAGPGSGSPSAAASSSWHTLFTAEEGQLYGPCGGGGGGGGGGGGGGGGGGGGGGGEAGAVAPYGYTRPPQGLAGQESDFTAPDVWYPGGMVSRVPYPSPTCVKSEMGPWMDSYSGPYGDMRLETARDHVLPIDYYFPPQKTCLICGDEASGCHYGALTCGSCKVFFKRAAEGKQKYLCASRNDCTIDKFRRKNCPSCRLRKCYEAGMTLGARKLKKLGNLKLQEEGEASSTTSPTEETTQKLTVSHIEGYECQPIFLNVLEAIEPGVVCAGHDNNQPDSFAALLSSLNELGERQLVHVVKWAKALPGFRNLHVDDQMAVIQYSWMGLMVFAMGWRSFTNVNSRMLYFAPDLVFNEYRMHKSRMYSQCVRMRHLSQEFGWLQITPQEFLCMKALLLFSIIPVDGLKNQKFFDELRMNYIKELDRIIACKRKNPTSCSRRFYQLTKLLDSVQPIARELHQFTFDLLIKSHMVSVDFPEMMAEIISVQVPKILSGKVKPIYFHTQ

Consider `CC(C=O)Cc1ccc(C(C)(C)C)cc1` (configuration not stated), for which the Potency result in test [1], in [2], in test [3], in [4], in [5] and in test [6] was “inactive” each time. In addition, in test [7], the Potency result was “inactive”.
On to `Nc1cccc(N)n1`, for which the Potency result in test [8], in test [1], in test [9], in [4], in test [5] and in [6] was “inactive” each time. Besides, in test [7], the Potency result is “inactive”.
For the compound `COc1ccc2cc3[n+](cc2c1OC)CCc1cc2c(cc1-3)OCO2`, the Potency in [1] is 10.6 µM (active); in [9], 1.55 µM (active) and 11.9 µM (active). Moreover, the result in test [10] was inactive. For the same compound, the Potency result in test [3], in test [4], in [5], in [6] and in test [7] was “inactive” each time.
As to `CC(COCC(C)OC(=O)c1ccccc1)OC(=O)c1ccccc1` (configuration not stated), the Potency entry in test [8], in test [1], in test [4], in test [5], in [6] and in test [7] was “inactive” in each case.
For `OC1CCCCC1`, the Potency result in test [8], in test [1], in test [9], in [4], in test [5] and in test [6] was “inactive” in each case. Further, the Potency result in test [7] was “inactive”.
`CCCCCCCCCCCCCC(=O)O`: the Potency result in [8], in test [1], in test [9], in test [3], in test [4] and in test [5] was “inactive” each time. Besides, the Potency result in [6] and in test [7] was “inactive” throughout.
On to `CC(C)(C)NC[C@H](O)COc1nsnc1N1CCOCC1`, for which the Potency result in test [8], in test [1], in test [4], in test [5], in test [6] and in test [7] was “inactive” in each case. In addition, the call in test [10] was inactive.
In the case of `C[n+]1ccn(CCO)c1`, the Potency result in test [8], in [1], in test [4], in test [5], in test [6] and in [7] was “inactive” in each case.
Take `NC(=O)c1ncn([C@@H]2O[C@H](CO)[C@@H](O)[C@H]2O)n1`: the Potency result in [8], in [1], in test [3], in test [4], in test [5] and in [6] was “inactive” each time. Moreover, in test [7], the Potency result was “inactive”. Besides, the compound was classed as inactive in test [10].
Turning to `CC(=O)OC[C@H]1O[C@@](COC(C)=O)(O[C@H]2O[C@H](COC(C)=O)[C@@H](OC(C)=O)[C@H](OC(C)=O)[C@H]2OC(C)=O)[C@@H](OC(C)=O)[C@@H]1OC(C)=O`, the Potency entry in test [8], in test [1], in [4], in test [5], in [6] and in test [7] was “inactive” throughout. In addition, in test [10], the result was inactive.
Turning to `Cc1cc(C)c(O)c(C)c1`, the Potency entry in test [8], in test [1], in test [9], in test [4], in [5] and in test [6] was “inactive” throughout. In [7], the Potency result was “inactive”.
Regarding `COC(=O)OC`, the Potency result in test [8], in test [1], in [3], in test [4], in test [5] and in test [6] was “inactive” each time. Besides, in test [7], the Potency entry is “inactive”.
With `O=c1n(CCCN2CCN(c3cccc(Cl)c3)CC2)nc2ccccn12`, the Potency entry in [8], in test [1], in test [4], in test [5], in [6] and in test [7] was “inactive” throughout. Also, in test [10], the outcome was inactive.
Turning to `COc1cc(NC(=O)CC(C)=O)c(OC)cc1Cl`, the Potency entry in test [8], in [1], in [9], in [4], in test [5] and in test [6] was “inactive” each time. Moreover, the Potency result in [7] was “inactive”.
As for `C=C(CC(=O)O)C(=O)O`, the Potency entry in test [8], in [1], in test [4], in [5], in [6] and in test [7] was “inactive” throughout.
`CC[N+](CC)(CC(=O)Nc1c(C)cccc1C)Cc1ccccc1`: the Potency result in test [8], in [1], in test [3], in test [4], in test [5] and in test [6] was “inactive” each time. Further, in test [7], the Potency entry was “inactive”. Also, the compound was called inactive in test [10].
As to `CS(=O)(=O)c1ccc(Cl)cc1`, the Potency result in test [8], in test [1], in test [3], in test [4], in test [5] and in test [6] was “inactive” throughout. Besides, the Potency result in [7] was “inactive”.
`OCc1ccc(Cl)cc1Cl`: the Potency entry in [8], in [1], in [3], in test [4], in [5] and in test [6] was “inactive” throughout. Besides, the Potency result in test [7] was “inactive”. Further, in test [10], the compound was called inactive.
Take `CC1(C)[C@@H](O[C@H]2O[C@H](C(=O)O)[C@@H](O)[C@H](O)[C@H]2O[C@@H]2O[C@H](C(=O)O)[C@@H](O)[C@H](O)[C@H]2O)CC[C@]2(C)[C@H]3C(=O)C=C4[C@@H]5C[C@@](C)(C(=O)O)CC[C@]5(C)CC[C@@]4(C)[C@]3(C)CC[C@@H]12`: the Potency result in test [8], in test [1], in test [3], in test [4], in test [5] and in test [6] was “inactive” in each case. Also, the Potency result in test [7] was “inactive”. The outcome in test [10] was inactive.
In the case of `O=[N+]([O-])c1ccccc1C(F)(F)F`, the Potency result in test [1], in [2], in [9], in test [3], in test [4] and in test [5] was “inactive” each time. The Potency result in test [6] and in test [7] was “inactive” in each case.
For `CCc1cccc(CC)c1N`, the Potency result in [1], in test [2], in [9], in test [4], in test [5] and in [6] was “inactive” in each case. Further, the Potency result in test [7] was “inactive”.
As for `CCCCCCC(=O)O`, the Potency result in test [8], in test [1], in test [9], in test [4], in [5] and in [6] was “inactive” in each case. Moreover, in [7], the Potency result was “inactive”.
Consider `N#CCC(=O)O`, for which the Potency result in [8], in [1], in [9], in test [4], in [5] and in [6] was “inactive” throughout. The Potency entry in test [7] was “inactive”.
With `O=C1O[C@H]([C@H](O)CO)C(O)=C1O`, the Potency result in [8], in [1], in [3], in test [4], in test [5] and in test [6] was “inactive” in each case. Further, in test [7], the Potency result is “inactive”.
As for `CN1Cc2c(N)cccc2C(c2ccccc2)C1` (configuration not stated), the Potency entry in test [1], in test [5], in [6] and in test [7] was “inactive” each time. The outcome in test [10] was inactive.
In the case of `CC1=CC(=O)CC(C)(C)C1`, the Potency result in [1], in [3], in [4], in [5], in test [6] and in test [7] was “inactive” throughout.
With `Cc1ccc([N+](=O)[O-])cc1N`, the Potency result in [1], in test [9], in test [3], in [4], in test [5] and in test [6] was “inactive” each time. Besides, the Potency entry in [7] is “inactive”.
Consider `COc1ccc(N)c(OC)c1`, for which the Potency result in test [1], in [9], in test [3], in test [4], in test [5] and in test [7] was “inactive” throughout.
Take `Cc1ccc(C)c(S(=O)(=O)O)c1`: the Potency result in [1], in [3], in test [4], in test [5], in test [6] and in test [7] was “inactive” throughout.
